One assay concerns the target Histone H4 (UniProt P62805). Kind of assay: cross-linking mass spectrometry.
The next assay concerns the target Histone H1.4 (UniProt P10412). Description: cross-link between two proteins; cross-linking mass spectrometry.
In the next assay the target is Protein RCC2 (UniProt Q9P258). Described as above.
Assay [1] deals with Beta-actin-like protein 2 (UniProt Q562R1). The description is as above.
Assay [2] concerns the target Elongation factor 1-alpha 1 (UniProt P68104). The assay is described as above.
In a further assay the target is Histone H2B type 1-B (UniProt P33778). The description is as above.
The target in another assay is Histone H2B type 1-L (UniProt Q99880). Described as above.
The target of assay [3] is Large ribosomal subunit protein eL8 (UniProt P62424). The description is as above.
The next assay addresses Nucleolin (UniProt P19338). The assay is described as above.
The next assay addresses Tubulin beta-2B chain (UniProt Q9BVA1). The assay is described as above.
The next assay deals with Tubulin beta-3 chain (UniProt Q13509). The assay is described as above.
In the next assay the target is Tubulin beta-4B chain (UniProt P68371). The assay is described as above.
Sequence of Tubulin beta-4B chain (P68371 whole entry): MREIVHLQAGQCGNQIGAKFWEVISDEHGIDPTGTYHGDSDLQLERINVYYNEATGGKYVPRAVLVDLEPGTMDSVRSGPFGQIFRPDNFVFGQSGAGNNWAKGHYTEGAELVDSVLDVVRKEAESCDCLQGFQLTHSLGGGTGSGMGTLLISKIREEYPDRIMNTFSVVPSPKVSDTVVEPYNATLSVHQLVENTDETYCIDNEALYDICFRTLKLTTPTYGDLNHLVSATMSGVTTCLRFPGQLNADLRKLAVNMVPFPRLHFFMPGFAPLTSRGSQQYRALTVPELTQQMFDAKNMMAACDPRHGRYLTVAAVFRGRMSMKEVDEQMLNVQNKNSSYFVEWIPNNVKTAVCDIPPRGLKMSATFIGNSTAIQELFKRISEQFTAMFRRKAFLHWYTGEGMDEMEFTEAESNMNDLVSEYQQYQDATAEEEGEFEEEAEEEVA

Sequence of ATP-dependent RNA helicase A, Q08211 (Q08211 whole entry): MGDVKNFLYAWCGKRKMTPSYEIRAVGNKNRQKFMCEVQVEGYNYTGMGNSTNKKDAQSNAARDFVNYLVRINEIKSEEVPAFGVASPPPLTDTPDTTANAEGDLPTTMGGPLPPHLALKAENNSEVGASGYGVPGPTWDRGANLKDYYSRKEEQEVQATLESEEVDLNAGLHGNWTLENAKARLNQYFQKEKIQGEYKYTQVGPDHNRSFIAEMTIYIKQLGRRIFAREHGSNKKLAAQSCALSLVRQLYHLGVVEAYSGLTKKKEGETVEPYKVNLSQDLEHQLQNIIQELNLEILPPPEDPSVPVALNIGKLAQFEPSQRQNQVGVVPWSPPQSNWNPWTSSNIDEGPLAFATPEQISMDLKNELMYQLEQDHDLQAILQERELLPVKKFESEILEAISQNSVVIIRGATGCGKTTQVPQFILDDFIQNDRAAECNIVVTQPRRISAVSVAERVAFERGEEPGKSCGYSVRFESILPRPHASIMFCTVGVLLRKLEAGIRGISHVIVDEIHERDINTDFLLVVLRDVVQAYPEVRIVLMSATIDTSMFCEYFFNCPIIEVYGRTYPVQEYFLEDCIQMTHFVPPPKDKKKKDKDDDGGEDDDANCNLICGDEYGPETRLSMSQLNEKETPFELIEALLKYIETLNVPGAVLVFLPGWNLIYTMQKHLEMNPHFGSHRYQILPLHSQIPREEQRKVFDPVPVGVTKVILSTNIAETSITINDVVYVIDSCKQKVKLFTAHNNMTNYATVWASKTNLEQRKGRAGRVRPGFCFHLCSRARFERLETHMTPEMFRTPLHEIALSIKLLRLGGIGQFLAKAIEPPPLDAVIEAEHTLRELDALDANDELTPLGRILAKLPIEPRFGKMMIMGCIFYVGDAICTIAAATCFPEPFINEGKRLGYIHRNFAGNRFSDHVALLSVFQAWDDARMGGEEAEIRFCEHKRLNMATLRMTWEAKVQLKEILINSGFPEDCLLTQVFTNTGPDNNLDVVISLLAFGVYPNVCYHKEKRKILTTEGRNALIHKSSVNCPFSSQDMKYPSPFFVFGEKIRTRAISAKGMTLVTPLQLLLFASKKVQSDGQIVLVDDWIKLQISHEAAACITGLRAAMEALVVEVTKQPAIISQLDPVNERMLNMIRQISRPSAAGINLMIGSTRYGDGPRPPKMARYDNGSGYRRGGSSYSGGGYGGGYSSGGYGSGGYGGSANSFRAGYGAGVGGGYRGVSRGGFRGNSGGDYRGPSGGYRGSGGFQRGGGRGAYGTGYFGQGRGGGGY
Sequence of Beta-actin-like protein 2 (Q562R1 whole entry): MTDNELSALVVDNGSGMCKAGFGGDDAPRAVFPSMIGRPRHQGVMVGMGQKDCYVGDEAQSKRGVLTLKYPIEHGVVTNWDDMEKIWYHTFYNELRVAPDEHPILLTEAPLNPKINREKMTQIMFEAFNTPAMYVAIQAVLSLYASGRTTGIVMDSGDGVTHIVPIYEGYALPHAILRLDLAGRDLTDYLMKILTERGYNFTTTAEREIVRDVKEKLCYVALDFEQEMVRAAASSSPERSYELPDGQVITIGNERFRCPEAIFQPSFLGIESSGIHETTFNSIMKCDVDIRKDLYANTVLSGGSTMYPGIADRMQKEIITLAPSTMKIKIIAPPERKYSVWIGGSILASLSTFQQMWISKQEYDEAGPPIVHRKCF
Sequence of Tubulin beta-3 chain (Q13509 whole entry): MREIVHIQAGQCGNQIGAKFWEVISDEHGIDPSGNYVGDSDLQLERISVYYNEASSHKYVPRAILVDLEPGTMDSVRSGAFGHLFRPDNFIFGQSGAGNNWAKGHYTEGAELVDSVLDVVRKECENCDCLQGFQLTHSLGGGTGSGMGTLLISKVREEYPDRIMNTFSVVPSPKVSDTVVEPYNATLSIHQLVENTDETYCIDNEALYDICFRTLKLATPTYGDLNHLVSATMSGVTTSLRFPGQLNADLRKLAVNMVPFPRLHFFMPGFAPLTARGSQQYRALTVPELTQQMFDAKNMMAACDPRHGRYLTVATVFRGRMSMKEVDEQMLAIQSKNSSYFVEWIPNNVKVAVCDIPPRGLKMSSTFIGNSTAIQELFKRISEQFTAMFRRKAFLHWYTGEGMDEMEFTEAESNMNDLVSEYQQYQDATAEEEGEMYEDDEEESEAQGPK
Sequence of Elongation factor 1-alpha 1 (P68104 whole entry): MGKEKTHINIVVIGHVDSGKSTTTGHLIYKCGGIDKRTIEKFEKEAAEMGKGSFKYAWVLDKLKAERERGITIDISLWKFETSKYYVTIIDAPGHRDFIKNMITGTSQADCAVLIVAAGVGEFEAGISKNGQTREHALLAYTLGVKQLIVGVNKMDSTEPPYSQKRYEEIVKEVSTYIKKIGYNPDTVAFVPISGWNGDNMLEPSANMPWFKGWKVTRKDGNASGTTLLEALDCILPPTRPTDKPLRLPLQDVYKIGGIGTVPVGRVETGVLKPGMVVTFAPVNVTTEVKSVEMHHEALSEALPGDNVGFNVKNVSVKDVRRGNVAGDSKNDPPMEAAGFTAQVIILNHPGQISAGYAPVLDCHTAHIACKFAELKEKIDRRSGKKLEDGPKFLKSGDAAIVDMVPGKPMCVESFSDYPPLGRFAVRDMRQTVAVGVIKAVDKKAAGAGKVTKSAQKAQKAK
Sequence of Glyceraldehyde-3-phosphate dehydrogenase, P04406 (P04406 whole entry): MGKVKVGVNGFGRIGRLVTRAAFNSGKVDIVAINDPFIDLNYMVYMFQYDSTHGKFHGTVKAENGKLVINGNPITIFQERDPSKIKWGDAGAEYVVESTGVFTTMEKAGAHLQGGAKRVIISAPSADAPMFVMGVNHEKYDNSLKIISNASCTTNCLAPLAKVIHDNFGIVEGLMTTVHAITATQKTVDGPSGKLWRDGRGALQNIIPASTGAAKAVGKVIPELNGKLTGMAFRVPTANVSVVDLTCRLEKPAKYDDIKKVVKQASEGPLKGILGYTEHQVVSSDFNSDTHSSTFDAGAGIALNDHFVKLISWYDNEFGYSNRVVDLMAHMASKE
Sequence of Nucleolin (P19338 whole entry): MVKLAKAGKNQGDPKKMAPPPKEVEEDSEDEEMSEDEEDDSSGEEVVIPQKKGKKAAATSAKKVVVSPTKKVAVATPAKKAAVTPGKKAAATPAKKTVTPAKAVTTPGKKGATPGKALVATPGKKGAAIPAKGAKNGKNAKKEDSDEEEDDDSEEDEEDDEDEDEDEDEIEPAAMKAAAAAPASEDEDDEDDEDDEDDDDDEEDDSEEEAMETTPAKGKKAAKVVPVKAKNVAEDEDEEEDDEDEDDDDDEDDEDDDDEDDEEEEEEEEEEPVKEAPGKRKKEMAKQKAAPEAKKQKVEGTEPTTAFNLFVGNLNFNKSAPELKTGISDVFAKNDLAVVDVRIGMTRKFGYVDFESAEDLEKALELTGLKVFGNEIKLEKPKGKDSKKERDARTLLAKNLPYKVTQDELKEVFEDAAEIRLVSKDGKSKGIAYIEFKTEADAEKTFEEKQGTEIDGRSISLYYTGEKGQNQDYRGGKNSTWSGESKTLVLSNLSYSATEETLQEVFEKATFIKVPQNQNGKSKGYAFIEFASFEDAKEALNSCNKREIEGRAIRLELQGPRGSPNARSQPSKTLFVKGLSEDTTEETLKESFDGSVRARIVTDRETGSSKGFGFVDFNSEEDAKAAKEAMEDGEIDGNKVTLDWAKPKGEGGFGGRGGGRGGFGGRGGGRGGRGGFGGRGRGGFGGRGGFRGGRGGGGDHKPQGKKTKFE
Sequence of Tubulin beta-2B chain (Q9BVA1 whole entry): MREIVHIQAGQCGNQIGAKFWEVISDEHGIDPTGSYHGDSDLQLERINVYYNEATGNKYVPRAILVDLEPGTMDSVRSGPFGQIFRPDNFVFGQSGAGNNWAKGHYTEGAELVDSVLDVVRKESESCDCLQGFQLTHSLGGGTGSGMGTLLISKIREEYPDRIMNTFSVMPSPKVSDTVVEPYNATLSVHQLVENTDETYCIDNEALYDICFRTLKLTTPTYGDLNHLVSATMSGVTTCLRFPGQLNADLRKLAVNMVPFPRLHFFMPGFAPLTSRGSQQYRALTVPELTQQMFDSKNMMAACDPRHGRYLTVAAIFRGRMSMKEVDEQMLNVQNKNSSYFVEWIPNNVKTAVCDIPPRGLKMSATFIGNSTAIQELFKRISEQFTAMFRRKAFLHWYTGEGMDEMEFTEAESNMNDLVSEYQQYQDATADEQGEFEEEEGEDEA
Sequence of Protein RCC2 (Q9P258 whole entry): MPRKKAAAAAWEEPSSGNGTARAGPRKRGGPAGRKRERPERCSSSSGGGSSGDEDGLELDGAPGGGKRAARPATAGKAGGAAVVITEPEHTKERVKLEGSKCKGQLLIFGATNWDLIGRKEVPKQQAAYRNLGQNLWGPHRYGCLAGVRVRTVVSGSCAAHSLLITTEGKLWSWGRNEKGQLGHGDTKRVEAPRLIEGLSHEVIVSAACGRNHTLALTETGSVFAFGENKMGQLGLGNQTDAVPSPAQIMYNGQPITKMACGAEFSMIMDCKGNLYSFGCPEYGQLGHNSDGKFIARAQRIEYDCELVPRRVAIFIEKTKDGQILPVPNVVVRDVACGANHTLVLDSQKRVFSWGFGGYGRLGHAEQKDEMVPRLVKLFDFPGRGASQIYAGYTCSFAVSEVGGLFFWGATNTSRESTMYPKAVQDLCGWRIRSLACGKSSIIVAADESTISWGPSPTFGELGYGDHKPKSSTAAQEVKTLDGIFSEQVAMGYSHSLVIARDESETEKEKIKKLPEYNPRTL

Consider High mobility group protein B1, P09429, for which the “listed as a hit” value with Histone H4, in the assay with Histone H1.4 and with Protein RCC2 was “yes” throughout.

For the substance Destrin, P60981, the “listed as a hit” value in assay [1] is “yes”.

On to “Fructose-bisphosphate aldolase A, P04075”, for which the “listed as a hit” value (in assay [2]; with Histone H2B type 1-B) was “yes” each time.

Regarding “Heterogeneous nuclear ribonucleoprotein D-like, O14979”, the “listed as a hit” value in the assay with Histone H2B type 1-L was “yes”.

For the substance ATP-dependent RNA helicase A, Q08211, the “listed as a hit” value with Histone H2B type 1-L is “yes”.

Consider Histone H1.3, P16402, for which the “listed as a hit” value in [3] was “yes”.

For the substance “Macrophage migration inhibitory factor, P14174”, the “listed as a hit” value in the assay with Nucleolin is “yes”.

As for Tubulin beta-4B chain, P68371, the “listed as a hit” value with Tubulin beta-2B chain and in the assay with Tubulin beta-3 chain was “yes” throughout.

With “Glyceraldehyde-3-phosphate dehydrogenase, P04406”, the “listed as a hit” value with Tubulin beta-4B chain is “yes”.

Regarding Tubulin beta chain, P07437, the “listed as a hit” value with Tubulin beta-4B chain is on record as “yes”.

(Values after article PMC12701074.)
